Assay outcomes: PubChem BioAssay, National Center for Advancing Translational Sciences (NCATS)
A selection: hits, their analogues and other compounds. The true share with any hit is near 21%.
Pf growth 48h = P. falciparum growth inhibition at 48 hours (one generation) | P. falciparum luciferase growth in erythrocytes, 48 h | Potency, µM (doses to about 28.7 µM), for inactives: at the highest dose activity change, negative = inhibition, hits mostly inhibitors | 310,000 tested, 5.9% active; note: potency is the fitted concentration of half-maximal effect; % is set by controls: 0 for no effect and ±100 for the full control effect
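Firefly luciferase activity from engineered P. falciparum reports growth; inhibitors lower the luminescent signal. Cultures contained 2% hematocrit erythrocytes at 0.1% final parasitemia.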
Pf growth 96h = P. falciparum growth inhibition at 96 hour, primary screen for plastid delayed-death inhibitors. AID 504834. 320,000 tested, 6.9% active. Potency, µM (doses to about 28.7 µM), for inactives: at the top dose activity change, negative = inhibition, hits mostly inhibitors. P. falciparum luciferase reporter growth, 96 h; note: potency is the fitted concentration of half-maximal effect; % is set by controls: 0 for no effect and ±100 for the full control effect
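Parasite growth measured via integrated firefly luciferase reporter in P. falciparum. Infected erythrocytes at 2% hematocrit, 0.05% parasitemia final were treated 96 hours at 37 C under 5% CO2, and luminescence was read.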
Shiga inhibitor = blocks Shiga toxin action in Vero cells. AID 2315. inhibition, % at 38.7 µM. 290,000 tested, 9.2% active. Vero cells, Shiga toxin protein synthesis inhibition reporter; in the data active = inhibition mostly above about 28%, no sharp cut-off; inactive = mostly below about 43%; note: 0% is about no effect
HCV inh = blocks hepatitis C virus | Huh7.5.1 HCVcc-Cre infection, luciferase reporter, 44 h | Potency, µM (top dose mostly 41.8 µM), for the others: at the top dose activity change, negative = inhibition, most hits filed as inhibitors | 340,000 tested, 3.4% active | AID 651820; note: potency is the fitted concentration of half-maximal effect; % is set by controls: 0 for no effect and ±100 for the full control effect
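HCVcc-Cre virus at an moi near 0.5 was added right after compound to cells cultured 4 h from seeding (1,000 cells/well). Luciferase activity was determined 44 h later, 15 min after substrate addition at RT.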
AMA1 RON2 block = AMA1-RON2 (P. falciparum) interaction inhibition; Potency, µM (highest dose often 58.2 µM), without a hit: at the highest dose activity change, negative = inhibition, actives largely listed as inhibitors; 360,000 tested, 0.2% active; AID 720542; AlphaScreen AMA1-biotinylated RON2 peptide binding;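 note: potency is the fitted concentration of half-maximal effect; 0% = vehicle wells and -100% = peptide control; nearly all actives have a fitted effect of over 45% in size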
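AMA1 (3D7) with his tag at 25 nM final met compounds first, then biotinylated RON2 peptide at 25 nM; detection used donor plus acceptor beads, 10 µg/mL apiece, read by AlphaScreen after 30 min at room temperature.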
CHX counter = counter-screen for Shiga toxin inhibitors: cycloheximide protein synthesis inhibition. AID 2314. max response, %. cell reporter, cycloheximide protein synthesis inhibition counterscreen. 300,000 tested, 12% active; in the data active = max response mostly above about 13%, no sharp cut-off; inactive = mostly below about 14%; note: read at 38.3 µM for the half of the compounds with a filed dose; 0% is about no effect
* marks the source's active call; other numbers are inactive results; i = inactive; ? = inconclusive; . = not tested or not shown; ! = not confirmed by another sample; [ ] = dose if it differs, or a comment. Unless noted, calls come from the whole dose curve; as a rule, active = well fitted curve in the direction sought with a large enough effect; inconclusive = small, poorly fitted or top-dose-only effect, or another doubt; inactive = no such curve, though single readings can be large; an effect the other way counts as inactive or inconclusive.

SMILES	Pf growth 48h	Pf growth 96h	Shiga inhibitor	HCV inh	AMA1 RON2 block	CHX counter
O=C(Oc1ccc(/C=N/NC(=O)c2ccco2)cc1)c1ccccc1	?	-107%	.	1%	0%	.
COC(=O)C1=C(c2ccc(F)cc2OCc2ccccc2)C[C@@H]2CC[C@H]1N2C(=O)NCc1ccccc1C(F)(F)F	5.2µM*	?	.	-9%	-2%	.
Fc1ccc2nncc(SCc3ccccc3Cl)c2c1	.	.	.	5%	0%	.
CCC1(CC(C)C)SC(N)=NC1=O (stereo unspecified)	.	.	.	23%	2%	.
Oc1ccc(CNc2ccccc2F)c2cccnc12	1.5µM*	4.1µM*!	24	11µM*	-81%	-3
CCOc1ccccc1C(=O)Nc1nccs1	10%	6.6µM*	31	5.6µM*	0%	-2
Cc1nc(NCCc2ccccc2)c2oc3ccccc3c2n1	1%	.	-8	10µM*	1%	27
Cn1c(=O)[nH]c(=O)c2cc(C(=O)c3cc(F)ccc3O)cnc21	0%	1%	7	13%	12%	-3
CCOc1cc2c(cc1OCC)-n1cccc1C(c1ccccc1O)NC2 (stereo unspecified)	8.3µM*	6%	-11	-5%	-18%	4
O=C(NCCc1cccs1)C1CC(c2ccc([N+](=O)[O-])cc2)=NO1 (stereo unspecified)	41%	12%	77*	-20%	51%	59*
C=CCS(=O)(=O)N1CCC(CCOc2ccccc2)(C(=O)OCC)CC1	-28%	12%	2	4%	1%	-2
COC(=O)c1ccc(COc2ccccc2/C=C/C(=O)c2ccc(OCC(=O)O)cc2)cc1	?	1.5µM*	47	-7%	-6%	1
Cc1cc(C(=O)CSc2nnc(-c3ccccc3F)o2)c(C)n1Cc1cccs1	10%	0%	32	-11%	-27%	19*
Cc1[nH]c(=S)[nH]c(=O)c1Cc1ccccc1	28%	13µM*	3	10%	15%	0
COc1ccccc1-c1cc2ccccc2[nH]1	52%	74%	69*	?	8%	38*
CCC(C)(C)NC(=O)COc1ccc(C(=O)c2ccccc2)cc1	-17%	-12%	54	11%	7%	22*
CCCCC[n+]1cccc2c3ccccc3ccc21	?	-27%	-1	?	1%	3
CC1(C(=O)NS(=O)(=O)c2ccc(Br)cc2)CCN1C(=O)CCC1CCCC1 (stereo unspecified)	.	.	.	.	2%	.
N#C/C(=C/N1CCOCC1)c1ccccc1	50%	7%	22	3.2µM*	0%	6
CSc1cccc(NC(=O)/C=C/c2ccc(Cl)cc2)c1	-9%	-28%	51*	13µM*	-1%	40*
O=C(C1CC(c2ccccc2O)=NO1)N1CCCCC1 (stereo unspecified)	189%	.	133*	-1%	-1%	48*
COC(=O)C(C)NC(=O)c1cn(-c2ccccc2OC)c(=O)c2ccccc12 (stereo unspecified)	9%	1%	-2	5%	-4%	-2
O=C(COc1ccc(Br)cc1)Nc1ccc([N+](=O)[O-])cn1	37%	4.1µM*	-10	2%	-3%	-3
COC(=O)c1ccc(/C=C/C(=O)c2cccc(OC)c2)cc1	1%	-9%	52*	?	?	70*
COc1cc2c(cc1NC(=O)c1cccc(F)c1)CCCC2	32%	31%	67*	?	2%	36*
SMILES	Pf growth 48h	Pf growth 96h	Shiga inhibitor	HCV inh	AMA1 RON2 block	CHX counter
CC(C)c1cccc(C(C)C)c1NC(=O)CN1C(=O)NC2(CCCC2)C1=O	19%	-2%	-3	23%	-8%	-7
COc1cc(C)c(CNc2ccc(OC)c(OC)c2)cc1C	9.3µM*	.	76*	.	.	14*
CCNC(=O)CSc1nnc(-c2cccc(S(=O)(=O)N3CCOCC3)c2)o1	?	-15%	.	9%	-6%	.
COCCN(C(=O)COC(=O)CCS(=O)(=O)c1ccccc1)c1c(N)n(Cc2ccccc2)c(=O)[nH]c1=O	?	-1%	.	7%	-5%	.
COCCNC(=O)c1c(N)n(-c2cccc(C)c2)c2nc3ccccc3nc12	?	?	8	11µM*	34%	7
Cc1cc(C)c(C)c(S(=O)(=O)N[C@@H](C)C(=O)OCC(N)=O)c1C	12%	0%	-10	2%	0%	1
C=CCN1c2ccccc2Sc2cnccc21	.	.	.	.	3%	.
Cc1cccc(/C=N/n2c(C)cc(C)c(C#N)c2=O)c1	5.2µM*	?	4	24%	0%	-3
C/C(=N\NC(=O)c1cccc(F)c1)c1ccc(NC(=O)Cc2ccccc2)cc1	6%	-32%	48*	-23%	-2%	42*
CC(=O)Nc1ccc(OC(=O)CC2SC(=O)NC2=O)cc1 (stereo unspecified)	.	23%	-3	18%	-13%	-1
COc1ccc(OCc2cc(C(=O)NC(C)c3nc(C)cs3)no2)c(Cl)c1 (stereo unspecified)	.	.	.	.	-7%	.
O=C(COC(=O)c1cccnc1Cl)c1ccc(F)cc1	10%	21%	97*	13%	7%	22*
CCOC(=O)c1cnn(C)c1NC(=O)c1ccc(Cl)cc1Cl	2%	?	-5	0%	7%	-1
O=C(CSC1=NS(=O)(=O)c2cc(Cl)ccc2N1)Nc1cccc(F)c1	-14%	19%	.	30%	11%	.
COC(=O)C1=C(c2ccc(F)cc2OCc2ccccc2)C[C@@H]2CC[C@H]1N2C(=O)NCc1ccc(F)cc1	10µM*	?	.	?	4%	.
O=C(COC(=O)c1ccc(S(=O)(=O)N2CCOCC2)cc1)Nc1ccccc1OC(F)F	.	.	.	-9%	10%[11.6 µM]	.
Clc1cccc(/C=N/Nc2nc(Cl)nc3ccccc23)c1	?	-83%	122*	-18%	70%	48*
CC(=O)Nc1ccc(NC(=O)c2ccc(-c3ccnn3C)c3ccoc23)cc1	.	.	.	.	0%	.
COc1ccc(CN(C)C(=O)COC(=O)c2cc([N+](=O)[O-])ccc2N2CCCC2)c(OC)c1OC	.	.	.	?	3%	.
C=CCOc1ccc(CN(C)CC(O)COc2cccc3ccccc23)cc1 (stereo unspecified)	10µM*	?	-5	32µM*	-21%	-3
CCCCOc1ccc(C2C(C(=O)c3ccc(C)o3)=C(O)C(=O)N2Cc2ccco2)cc1 (stereo unspecified)	-1%	?	-9	.	.	-1
COc1ccc(C(=O)N[C@H](C(=O)N2CCN(c3ccccc3F)CC2)C(C)C)cc1	3%	22%	-3	-1%	-2%	-2
C/C=C(/C(=C/C)c1ccc(O)cc1)c1ccc(O)cc1	-23%	?	-13	-21%[8.37 µM]	10%	-2
Cc1cccc(NC(=S)NC(=O)C(c2ccccc2)c2ccccc2)n1	.	.	.	?	4%	.
C=CCn1c(SCC(=O)c2cc(C)n(Cc3cccs3)c2C)nnc1-c1ccncc1	-24%	-12%	-7	-8%	-21%	7
COCCN(Cc1ccccc1)C(=O)c1cccc(S(=O)(=O)N2CCN(Cc3ccccc3)CC2)c1	.	.	.	.	88%	.
NC(=O)c1ccc(/C(N)=N/S(=O)(=O)c2cc(C(F)(F)F)cc(C(F)(F)F)c2)cc1	-5%	11%	-9	-20%	-7%	-1
